# Measured values reported in article PMC7819943, “Rice protein-binding microarrays: a tool to detect cis-acting elements near promoter regions in rice”.
# Over roughly 68,000 sequences, “fluorescence intensity (a.u.)” has its median near 9,100; the highest 2% begin near 16,000. What follows is part of a selection rich in the highest values, with near analogues and random picks from the rest.
# Target: OsWRKY34 (Oryza sativa, UniProt Q0JBA9 1-250)
# Assay: protein-binding microarray (RPBM); PBS, 2% BSA, 51.3 ng/ul salmon testes DNA, 50 uM zinc acetate, 200 nM TF, 25 C, 1 h; high values mean tight binding
# Settings: protein: recombinant; tags: N-terminal polyhistidine and DsRed monomer fusion (pET32a); label: CyDye5-dUTP incorporated in the synthesized complementary strand; 3' TTTTT single-stranded linker to array surface; dsDNA, one strand shown
# Procedure, shortened: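 In PBS with 2% BSA, salmon testes DNA and 50 µM zinc acetate, 200 nM protein was incubated on a custom Agilent array at 25 °C for 1 h and then washed off. The array had been made double-stranded by primer extension with Cy5-dUTP and blocked with 2% BSA. The proteins were transcription factors fused N-terminally to polyhistidine and DsRed, expressed in E. coli BL21-CodonPlus and purified on Ni–NTA. The binding signal is per-feature fluorescence intensity (arbitrary units) from an Axon 4000B scanner.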
# OsWRKY34, sequence (Q0JBA9 entry or part of it): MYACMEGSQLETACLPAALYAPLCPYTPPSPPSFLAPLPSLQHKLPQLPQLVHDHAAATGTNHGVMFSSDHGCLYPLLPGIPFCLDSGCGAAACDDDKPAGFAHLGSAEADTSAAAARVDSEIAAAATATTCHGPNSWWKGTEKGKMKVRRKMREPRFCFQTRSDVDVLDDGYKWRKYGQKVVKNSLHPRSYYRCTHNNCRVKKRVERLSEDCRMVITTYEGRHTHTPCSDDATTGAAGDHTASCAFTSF
row,Sequence,binding signal
1,ACTTTGCTGCCTATTGTAGATTTGTTATAACGTAGTTACTCGGAGTCACCTAGTGCAG,10400 fluorescence intensity (a.u.)
2,CCCTTTCACATGTCACCTCTGACCCACAAACAAACCCTTTCGGAGTCACCTAGTGCAG,8210 fluorescence intensity (a.u.)
3,AATACTCCTCTACTCATATTAGTACAATATCACAAACTTACGGAGTCACCTAGTGCAG,8250 fluorescence intensity (a.u.)
4,TTCTTTTCTTTTTTTCTTTGCGGGGATTTCATATAGGATTCGGAGTCACCTAGTGCAG,8510 fluorescence intensity (a.u.)
5,ATTGTTATGTTCCTTTGTTTTCTTATAAATATAATTTAATCGGAGTCACCTAGTGCAG,9560 fluorescence intensity (a.u.)
6,CTTGATTACCCCGTAGTCAGGTTTGTATGACTAAGCAACCCGGAGTCACCTAGTGCAG,8980 fluorescence intensity (a.u.)
7,TTCCACGGTTTTCTTTTTTCGGTTTTTATCTTTTCTTTTTCGGAGTCACCTAGTGCAG,13200 fluorescence intensity (a.u.)
8,GCCCACCATTTCCCCAAACATTTCCACACATTCCTACAATCGGAGTCACCTAGTGCAG,13600 fluorescence intensity (a.u.)
9,TTTCTCCGTCGTCTTCCTCTACTGGTTCTATGTCTTCTCACGGAGTCACCTAGTGCAG,18800 fluorescence intensity (a.u.)
10,TTGTACACTTATGATTTCCTATTTTTGCATATGATTTTGTCGGAGTCACCTAGTGCAG,8050 fluorescence intensity (a.u.)
11,TAGTATATACATGGGTGTTTGGGAGAGAGGGGCTAAACTTCGGAGTCACCTAGTGCAG,9540 fluorescence intensity (a.u.)
12,TTTTTTCTGTTTTTTTCTTTCCGTATCTTTTTCAGTTTTTCGGAGTCACCTAGTGCAG,14200 fluorescence intensity (a.u.)
13,TAGGTGTGGTGTGTGGAGAAGCGGTGGACCGACCGACGACCGGAGTCACCTAGTGCAG,8450 fluorescence intensity (a.u.)
14,AGATCAGGTTTTCTCTTTGGTTGATTGTGTGTGGAAGATCCGGAGTCACCTAGTGCAG,10100 fluorescence intensity (a.u.)
15,AAGACGAACGGTCAAATATGTGCTAAAAAGTCAACGGTGTCGGAGTCACCTAGTGCAG,9990 fluorescence intensity (a.u.)
16,GGTTTCCTCATATGCCCTTGAAAATTTGCTATTCCTCTGTCGGAGTCACCTAGTGCAG,22700 fluorescence intensity (a.u.)
17,TCATTATGGTGTTTCTTAATTGCTTTTTTCTTTTTATTATCGGAGTCACCTAGTGCAG,8300 fluorescence intensity (a.u.)
18,GCGGCCAGGCCACCTCCAGCTCTTTTCACTCCTGGCTAACCGGAGTCACCTAGTGCAG,9500 fluorescence intensity (a.u.)
19,TTGGTTAGTTGCCACTCTCTCTCGCCGTGACCCTTTTTTACGGAGTCACCTAGTGCAG,20600 fluorescence intensity (a.u.)
20,TAGATCAATACTGCCTAACGAACTTTTTTTTTTTTTTACGCGGAGTCACCTAGTGCAG,16400 fluorescence intensity (a.u.)
21,GATTTTTTCGGACTTGGTCTCGGTCTTTTTGTTTGGTTATCGGAGTCACCTAGTGCAG,10200 fluorescence intensity (a.u.)
22,GGTTGGGTGGAGGGTATTACAGTCTTTTTGCTTTTGTATTCGGAGTCACCTAGTGCAG,36600 fluorescence intensity (a.u.)
23,AGTTATTTATTTTGTTGTGGTTTGTTTTATAGTTAAAGGTCGGAGTCACCTAGTGCAG,10100 fluorescence intensity (a.u.)

row,Sequence,binding signal
1,CATATACTCTATCCGTTTCTAAATATTTGACGCCGTTGACCGGAGTCACCTAGTGCAG,16200 fluorescence intensity (a.u.)
2,GTCGTGGGCGGGAGGTGGTGGTGGTGGTGCTGCTGCATTGCGGAGTCACCTAGTGCAG,11600 fluorescence intensity (a.u.)
3,CGTGGGGTTTTCTTGTTTCGGAGGTAGGGAGAGGTTTCGTCGGAGTCACCTAGTGCAG,11900 fluorescence intensity (a.u.)
4,CCACGCCGCACCCACCCACTGCCCGTTCCGTTCCGGCGACCGGAGTCACCTAGTGCAG,10900 fluorescence intensity (a.u.)
5,CAGTGTATATTTCAGTGTATATTTGGTAGATTTGGTAGTACGGAGTCACCTAGTGCAG,8310 fluorescence intensity (a.u.)
6,GTTCATATAGTACGTACTTTTATTCGTTAGTATATATGACCGGAGTCACCTAGTGCAG,9410 fluorescence intensity (a.u.)
7,CTCCCGTCAGTTGACCGTGTGTTGACCGTTAATTCTCAAGCGGAGTCACCTAGTGCAG,17500 fluorescence intensity (a.u.)
8,GCCAAGGCCTTACTGCTGCTTCTGTTTCTTGCCACCAATGCGGAGTCACCTAGTGCAG,9650 fluorescence intensity (a.u.)
9,GAAGAGGAGGAGGAGGAGGAGGAGGAGGAGGGGATCAATGCGGAGTCACCTAGTGCAG,8350 fluorescence intensity (a.u.)
10,AGGGTTGTGATTGGTTGGGAAGAGAATGTTGGTAGATAAGCGGAGTCACCTAGTGCAG,9400 fluorescence intensity (a.u.)
11,CTCTGTGTTGTTTTTGGCATGTGTTTGATATTTGGAGTTCCGGAGTCACCTAGTGCAG,16600 fluorescence intensity (a.u.)
12,GATACAACCATTGCTCACATCATGGATGAACAAGATGACACGGAGTCACCTAGTGCAG,8160 fluorescence intensity (a.u.)
13,CAAATTCTAGACTTTTTGGTGGGTTGCGTGCGAGGGGTGGCGGAGTCACCTAGTGCAG,10500 fluorescence intensity (a.u.)
14,GTGGGGATGGAGGCGTCGTCGGGGTCGTCGTAGAGGTGGGCGGAGTCACCTAGTGCAG,9240 fluorescence intensity (a.u.)
15,GGGTGGGGAGGTGGTGGTCGTCGGGCAGGTGGGGAGGATGCGGAGTCACCTAGTGCAG,23900 fluorescence intensity (a.u.)
16,CTTGGCTGTTCTTGGGTGGGTGAGGTGGGGCGGTCGGATCCGGAGTCACCTAGTGCAG,17100 fluorescence intensity (a.u.)
17,GTGGGATTAGGATTGGAAAATGAATGAAGGGTTAGAATTACGGAGTCACCTAGTGCAG,8560 fluorescence intensity (a.u.)
18,CTTCGTGTTCGTCGTGGTCTCTTGTTTCTTCTTCTTCTTCCGGAGTCACCTAGTGCAG,22000 fluorescence intensity (a.u.)
19,ATGGCTCGGTGGTGCACTATTTTTTTTTTAACTTAATTTGCGGAGTCACCTAGTGCAG,12100 fluorescence intensity (a.u.)
20,TGGTGTGTTTTTTGGGATGTTTCGGTAGGTATTTTGTGATCGGAGTCACCTAGTGCAG,12000 fluorescence intensity (a.u.)
21,CTCGATTGCGTGTTGTAGATTTTGTGTTTTTGTTCTTGCGCGGAGTCACCTAGTGCAG,8030 fluorescence intensity (a.u.)
22,CTTCGTTCGTTGGATTCGCTCTCGCGCGCCGCCGCCGCCGCGGAGTCACCTAGTGCAG,11200 fluorescence intensity (a.u.)
